Out of some 310,000 compounds screened, about 14,000 (4.5%) showed an effect of 50% or more. The effect is printed as a negative number. For the sample, strong results were picked, then their nearest neighbours and some compounds at random.
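Note: peak tail current of the secondary pulse compared with the same well before compound.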

Chain of human ether-à-go-go-related gene (hERG) potassium channel (Q12809 whole entry, looked up): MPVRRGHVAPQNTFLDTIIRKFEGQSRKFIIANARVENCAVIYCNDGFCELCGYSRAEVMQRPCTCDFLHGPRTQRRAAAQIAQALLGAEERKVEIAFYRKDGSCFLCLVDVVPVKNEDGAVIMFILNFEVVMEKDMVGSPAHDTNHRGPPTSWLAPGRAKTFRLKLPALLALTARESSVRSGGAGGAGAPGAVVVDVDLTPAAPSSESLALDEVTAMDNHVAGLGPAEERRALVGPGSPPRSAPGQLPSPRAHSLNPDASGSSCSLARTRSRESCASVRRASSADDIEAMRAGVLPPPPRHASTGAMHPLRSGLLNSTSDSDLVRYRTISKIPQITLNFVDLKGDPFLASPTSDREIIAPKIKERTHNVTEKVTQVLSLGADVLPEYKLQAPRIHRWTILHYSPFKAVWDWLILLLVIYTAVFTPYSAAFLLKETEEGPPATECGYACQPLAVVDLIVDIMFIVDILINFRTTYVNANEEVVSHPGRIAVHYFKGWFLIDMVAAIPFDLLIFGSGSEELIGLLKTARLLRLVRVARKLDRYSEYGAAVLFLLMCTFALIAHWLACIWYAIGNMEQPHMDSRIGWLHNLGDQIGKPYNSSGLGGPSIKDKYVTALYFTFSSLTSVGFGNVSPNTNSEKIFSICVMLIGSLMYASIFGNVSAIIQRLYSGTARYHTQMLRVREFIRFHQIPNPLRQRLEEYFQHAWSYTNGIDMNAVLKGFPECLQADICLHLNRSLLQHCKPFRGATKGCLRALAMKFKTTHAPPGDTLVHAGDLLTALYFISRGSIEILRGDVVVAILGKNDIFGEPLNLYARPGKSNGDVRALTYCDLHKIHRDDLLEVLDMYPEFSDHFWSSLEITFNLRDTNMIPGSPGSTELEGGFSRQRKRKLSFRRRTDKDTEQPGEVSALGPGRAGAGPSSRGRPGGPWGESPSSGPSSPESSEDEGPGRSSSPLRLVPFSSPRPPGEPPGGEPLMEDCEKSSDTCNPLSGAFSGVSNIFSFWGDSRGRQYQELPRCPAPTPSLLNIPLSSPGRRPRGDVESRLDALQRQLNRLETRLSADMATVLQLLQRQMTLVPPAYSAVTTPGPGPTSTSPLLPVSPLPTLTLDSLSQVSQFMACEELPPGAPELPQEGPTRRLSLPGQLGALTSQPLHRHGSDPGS

This experiment addresses human ether-à-go-go-related gene (hERG) potassium channel (human, UniProt Q12809). Briefly: primary screen, population patch clamp on CHO cells stably expressing hERG; higher = less effect of the substance.
As for `Cc1ccc2oc(C(=O)N(C)Cc3ccon3)c(C)c2c1`, the “hERG current change (%, negative = inhibition) at 10uM” value worked out at 4.23%.

As for `CC(C)[C@H](NC(=O)c1ccco1)C(=O)NC12CC3CC(CC(C3)C1)C2`, the “hERG current change (%, negative = inhibition) at 10uM” value is on record as -5.81%. The result for `CCOC(=O)C1=C(COC(=O)[C@H](C)NS(=O)(=O)c2ccc(NC(C)=O)cc2)NC(=O)NC1C` (stereo partly shown) reads 21.2%. The result for `CCOc1ccc(C(=O)NCC(=O)Nc2ccncc2)cc1OCC` reads 4.58%; that for `Cc1cc(C)cc(NC(=O)C2CCCN2S(=O)(=O)c2ccc3c(c2)C(C)(C)C(=O)N3C)c1` (stereo not shown), -38.7%. For the compound `CCN1CCc2nc(NC(=O)c3cc(F)c(F)cc3Cl)sc2C1`, the “hERG current change (%, negative = inhibition) at 10uM” value was -34.2%.

`CCCCN(CCCNC(=O)C1CCN(C(=O)c2cc3sccc3n2C)CC1)Cc1ccccc1`: the “hERG current change (%, negative = inhibition) at 10uM” value is -60.8%. The result for `COc1ccc(NC(=O)C2Cc3ccccc3O/C2=N\O)cc1` (stereo not shown) reads 13.8%; that for `COc1cccc2c(=O)cc(C)n(CC(=O)Nc3cccc(C)c3)c12`, -59.4%. The result for `CN1CCc2c(sc(NC(=O)c3cc(Cl)sc3Cl)c2C(N)=O)C1.Cl` reads -59.8%; that for `Cc1cc2c(C)nc(N/N=C/c3ccc([N+](=O)[O-])cc3)nc2o1`, -16.2%; that for `COc1ccc(C)cc1NC(=O)c1ccc(NC(=O)CC2SC(N3CCCC3)=NC2=O)cc1` (stereo not shown), 18.2%. The result for `CN(C)S(=O)(=O)c1ccc(Cl)c(NC(=O)CN2CCCC2)c1` reads 11.5%; that for `OC(CNC1CCCCC1)c1ccccc1` (stereo not shown), 12.1%; that for `O=C(Nc1nnc(SCC(=O)N2CCCCC2)s1)c1cccs1`, 4.86%. As for `CCn1nc(C(=O)N2CCN(Cc3nc4ccccc4s3)CC2)c2ccccc2c1=O`, the “hERG current change (%, negative = inhibition) at 10uM” value is recorded as -68.9%.

Regarding `NC(=O)c1cc(-c2csc(NCCc3ccccc3)n2)ccc1O`, the “hERG current change (%, negative = inhibition) at 10uM” value is 6.05%. The result for `CCCCn1c2c(c(=N)c3ccccc31)CCC2.I` reads -50.3%.

For the compound `Cc1cc2cc(CNC(=O)Nc3ccc(Cl)c(Cl)c3)ccc2n1C`, the “hERG current change (%, negative = inhibition) at 10uM” value is 2.71%. Turning to `Brc1ccccc1OCCN1CCCC1`, the “hERG current change (%, negative = inhibition) at 10uM” value was -1.74%.

Turning to `O=C(O)c1ccc(NC(=S)N2CCCCC2)cc1`, the “hERG current change (%, negative = inhibition) at 10uM” value is 19.8%. The result for `O=C(/C=C/c1cccnc1)c1ccc([N+](=O)[O-])cc1` reads -42.3%. The result for `COc1ccc([N+](=O)[O-])cc1NC(=O)C1CCCN1S(=O)(=O)c1cccs1` (stereo not shown) reads -18.1%; that for `O=C(c1ccc2c3c(cccc13)CC2)C1CCCN(C(=O)c2cccnc2)C1` (stereo not shown), -19.4%. Take `O=C(COC(=O)CCc1nc2ccccc2n1-c1ccccc1)Nc1ccc(N2CCCCC2)cc1`: the “hERG current change (%, negative = inhibition) at 10uM” value came to 2.85%. For the compound `Cc1c(N=Cc2nc3ccccc3[nH]2)c(=O)n(-c2ccccc2)n1C`, the “hERG current change (%, negative = inhibition) at 10uM” value is listed as 5.52%. On to `CCC(=O)NC(C)c1nc2ccccc2n1C` (stereo not shown), for which the “hERG current change (%, negative = inhibition) at 10uM” value is 1.29%. The result for `COc1cccc(C2C(C#N)=C(N)Oc3cc(C)[nH]c(=O)c32)c1OC` (stereo not shown) reads -10.4%. On to `O=[N+]([O-])c1ccc2c3n([n+]([O-])c2c1)CCN=C3c1ccc(Cl)cc1`, for which the “hERG current change (%, negative = inhibition) at 10uM” value was -29.6%. Take `CCc1ccccc1NC(=O)CNC(=O)c1cc(C2CC2)nn1-c1ccccc1`: the “hERG current change (%, negative = inhibition) at 10uM” value was -28.8%. Turning to `CN(C)S(=O)(=O)N1CCN(c2ccc([N+](=O)[O-])cc2)CC1`, the “hERG current change (%, negative = inhibition) at 10uM” value is recorded as -76.7%.

Consider `CCCn1c(-c2cc(OC)c(OC)c(OC)c2)nc2c1c(=O)[nH]c(=O)n2Cc1ccccc1`, for which the “hERG current change (%, negative = inhibition) at 10uM” value came out at 5.09%. The result for `Cc1ccc(NC(=O)C2CCCN2C(=O)c2cccs2)c(C)c1` (stereo not shown) reads 12.7%. Regarding `O=C(O)c1cc(-c2cccs2)[nH]n1`, the “hERG current change (%, negative = inhibition) at 10uM” value is reported as 15.5%. The result for `c1nc(Nc2ccc(N3CCOCC3)cc2)c2ccsc2n1` reads -7.59%; that for `COc1ccc(C(=O)NCCNc2ccc([N+](=O)[O-])cc2)cc1OC`, -1.31%; that for `CCN1CCc2c(sc(NC(=O)c3ccc(S(=O)(=O)N4CCOCC4)cc3)c2C(N)=O)C1`, -21.9%. The result for `O=C(NCCCN1CCCC1=O)c1ccc(OCc2ccccc2)cc1` reads -12.9%; that for `CCOc1ccc(NC(=S)NCCCN2CCN(c3ccc(OC)cc3)CC2)cc1`, -70.7%. The result for `C=CCn1c(SCC2CCCCO2)nc2sc(CC)cc2c1=O` (stereo not shown) reads -2.19%; that for `COc1cc(OC)c(NC(=O)CCCn2c(=O)oc3ccccc32)cc1Cl`, 9.61%; that for `CCNC(=S)NNC(=O)CCn1cc(C)cn1`, 20.7%. Turning to `COc1ccc(C(CC(=O)N2CCCC2)c2c(OC)cc(OC)c3c(-c4ccccc4)cc(=O)oc23)cc1` (stereo not shown), the “hERG current change (%, negative = inhibition) at 10uM” value is recorded as -5.46%. With `O=C1CC(N2CCN(c3ccc(F)cc3)CC2)C(=O)N1Cc1ccccc1` (stereo not shown), the “hERG current change (%, negative = inhibition) at 10uM” value was -17.6%.

As for `CC(=O)c1ccc(N(C(=O)c2csnn2)C(C(=O)NC2CCCC2)c2ccccc2)cc1` (stereo not shown), the “hERG current change (%, negative = inhibition) at 10uM” value is given as -54.9%. Consider `COCCn1c(SCC(=O)N2CCc3ccccc3C2)nc2ccccc2c1=O`, for which the “hERG current change (%, negative = inhibition) at 10uM” value was -43.8%.

Take `CC(=O)c1ccc(NC(=O)CNCc2cccs2)cc1.O=C(O)C(=O)O`: the “hERG current change (%, negative = inhibition) at 10uM” value is -0.848%.

As for `COc1ccc(S(=O)(=O)n2nc(OC(=O)c3cccs3)cc2N)cc1`, the “hERG current change (%, negative = inhibition) at 10uM” value is on record as -3.07%. With `CN(C)CCNC(=O)COc1ccc(Cl)cc1Cl`, the “hERG current change (%, negative = inhibition) at 10uM” value is -18.2%. The result for `CCOc1ccc(CCNC(=O)CN(C)S(=O)(=O)c2cccs2)cc1OCC` reads 10.2%. The result for `CCCn1c(=N)n(CC(O)COc2cccc(C)c2)c2ccccc21.Cl` (stereo not shown) reads -71.3%; that for `COc1ccc(NC(=O)CN2CCN(Cc3ccccc3)CC2)cc1`, -52.8%. As for `O=C(CN(Cc1ccccc1)S(=O)(=O)c1ccc(F)cc1)NCc1ccncc1`, the “hERG current change (%, negative = inhibition) at 10uM” value is listed as -52.3%. Take `Cn1c(=O)c(=O)n(C)c2cc(N3CCOCC3)c(NS(=O)(=O)c3ccc(Br)cc3)cc21`: the “hERG current change (%, negative = inhibition) at 10uM” value is -27%. Consider `O=C(O)c1cccc(CN2C(=O)CSC2=O)c1`, for which the “hERG current change (%, negative = inhibition) at 10uM” value is 19.4%. The result for `O=C(CCC(=O)c1ccc(Br)cc1)Nc1ccc(F)cc1` reads 23.7%. As to `CCC(=NCCc1ccccc1)c1c(O)[nH]c(=O)[nH]c1=O`, the “hERG current change (%, negative = inhibition) at 10uM” value was 10.1%. The result for `C=CCn1c(CSc2nc3ccccc3s2)nnc1SCC(=O)NCc1ccccc1` reads -43.9%; that for `Cc1ccc(OCCn2c(NC(=O)c3ccco3)nc3ccccc32)cc1`, -5.24%. The result for `Cc1ccc(NC(=O)CNC(=O)c2ccco2)cc1Cl` reads 17%; that for `Cc1ccc(NC(=O)c2cc([N+](=O)[O-])ccc2NCc2cccnc2)cc1`, -82.7%; that for `CN1CCN(CCCN(Cc2ccco2)C(=S)Nc2ccc(Cl)cc2)CC1`, -69.6%.

Regarding `CCOc1ccc(/C(O)=C2/C(=O)C(=O)N(c3ncccn3)C2c2ccccc2)cc1` (stereo not shown), the “hERG current change (%, negative = inhibition) at 10uM” value was -4.75%. The result for `Cc1cccc(CN2CCN(c3nc4nonc4nc3NC3CC3)CC2)c1` reads -4.44%. As for `COc1ccc(OCC(=O)N2CCCC(N3CCN(c4ccccc4C)CC3)C2)cc1` (stereo not shown), the “hERG current change (%, negative = inhibition) at 10uM” value is -85.9%. Turning to `COc1ccccc1NC(=O)c1nnn(CC(=O)Nc2cc(C)cc(C)c2)c1N`, the “hERG current change (%, negative = inhibition) at 10uM” value was 17%. The result for `CCN(CCO)C(=O)C12CCC(C)(C(=O)C1)C2(C)C` (stereo not shown) reads -9.66%. The result for `NC(=O)c1ccccc1OCC(=O)Nc1ccc2c(c1)CCC2` reads 5.27%; that for `Cc1ccc(CNC(=O)C2CCC(=O)N2Cc2ccccc2Cl)cc1` (stereo not shown), 2.52%. The result for `Cc1cc(Cl)ccc1OCC(=O)NC(=S)Nc1ccc(Cl)cn1` reads 10.9%.

`O=C(Oc1cccc(C(=S)N2CCOCC2)c1)c1ccc([N+](=O)[O-])cc1[N+](=O)[O-]`: the “hERG current change (%, negative = inhibition) at 10uM” value is recorded as -14.4%. With `COc1ccc(NC(=O)C2CCCN(c3nccc(C)n3)C2)cc1` (stereo not shown), the “hERG current change (%, negative = inhibition) at 10uM” value is given as -3.13%. On to `CCCN1CCC(=O)N([C@H](CSc2ccccc2)CC(C)C)CC1`, for which the “hERG current change (%, negative = inhibition) at 10uM” value is on record as -66.4%. The result for `O=C(Nc1nc2ccccc2n1CCN1CCCCC1)c1ccco1` reads -54.8%. Consider `COc1ccccc1C(O)(C(=O)NN(C)c1ccccc1)c1ccccc1OC`, for which the “hERG current change (%, negative = inhibition) at 10uM” value was determined as 9.03%.

For `O=C(CN1CCc2ccccc2C1)Nc1ccccc1C(=O)NC1CC1`, the “hERG current change (%, negative = inhibition) at 10uM” value is -24.5%. On to `CCCOc1ccc(C(C)=O)cc1CC(C(=O)OCC)C(=O)OCC`, for which the “hERG current change (%, negative = inhibition) at 10uM” value is reported as 1.47%. The result for `O=C(CN1CCCCC1)NN(Cc1ccccc1)c1ccccc1.O=C(O)C(=O)O` reads -73.3%; that for `CCOc1ccccc1C(=O)N1CCC(C(=O)c2ccc(F)cc2)CC1`, -25.2%.

On to `CCOc1ccc(S(=O)(=O)N2CCOCC2)cc1NS(=O)(=O)c1ccc(OC)c([N+](=O)[O-])c1`, for which the “hERG current change (%, negative = inhibition) at 10uM” value is listed as -41.7%.

Regarding `O=C(c1ccco1)N1CCN(Cc2cc(=O)c(OCc3c(F)cccc3Cl)co2)CC1`, the “hERG current change (%, negative = inhibition) at 10uM” value is on record as -58%. Turning to `CCCC12CN3CCN(CC(C3)/C1=N\NC(=O)c1ccccc1N)C2`, the “hERG current change (%, negative = inhibition) at 10uM” value was found to be -4.19%.

In the case of `O=C(COC(=O)Cc1cccc2ccccc12)Nc1ccccc1-c1ccccc1`, the “hERG current change (%, negative = inhibition) at 10uM” value is given as 9.26%. The result for `Cc1ccccc1-n1c(-c2ccc(Br)o2)n[nH]c1=S` reads 13.5%. In the case of `O=C(c1ccc(Cl)c(Cl)c1)c1cc(-c2ccccn2)c(N2CCOCC2)s1`, the “hERG current change (%, negative = inhibition) at 10uM” value is -29.1%. The result for `O=C(COc1ccc([N+](=O)[O-])cc1)N(Cc1cccs1)C1CCS(=O)(=O)C1` (stereo not shown) reads -52.3%. The result for `O=C(COC(=O)C1=NN(c2ccccc2)C(=O)CC1)Nc1ccc([N+](=O)[O-])cc1C(F)(F)F` reads 5.08%; that for `Cn1ncc(Br)c1C(=O)N1CCCC1`, 19%.

The values above are taken from publication PMC4336329 (PLoS ONE, 2015).
